GLS inhibitor = inhibitors of human glutaminase (GLS); GLS enzymatic activity, qHTS titration; Potency, µM (doses to about 45.5 µM), for the others: top-dose activity change, negative = inhibition, hits mostly inhibitors; 410,000 compounds, 0.21% hits; AID 624170; further: on the % scale 0 is the no-effect control and ±100 the full control effect
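Read-out is an Amplex red fluorescence increase coupled through glutamate oxidase and HRP, measured before and after 30 min room-temperature incubation. hKGA is in 45 mM KH2PO4 (pH 8.2) with 0.02% Tween-20; glutamine added as 1mM solution.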
BAZ2B inh = blocks human BAZ2B. Q9UIF8. AlphaScreen BAZ2B-H3K14Ac peptide displacement. Potency, µM (highest dose often 114 µM), inactives show top-dose activity change, negative = inhibition, hits mostly inhibitors. 360,000 compounds, 4.4% hits. AID 504333; further: on the % scale 0 is the no-effect control and ±100 the full control effect; nearly all actives have a fitted effect of over 60% in size
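AlphaScreen displacement: compounds (up to 110uM) incubated 30 min at room temperature with a preformed 50 nM BAZ2B/50 nM biotinylated H3K14Ac peptide complex in PBS pH 7.4 with Tween-20. Donor and acceptor beads at 10 ug/mL final added, 20 min light-protected before reading.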
HP1b chromo inh = inhibitors of HP1-beta chromodomain binding to methylated histone tails | P83916 | AlphaScreen HP1-beta / biotin-H3K9me3 peptide binding | Potency, µM (series often up to 114 µM), for the others: top-dose activity change, negative = inhibition, actives largely listed as inhibitors | 390,000 compounds, 0.56% hits | AID 540317; further: nearly all actives have a fitted effect of over 70% in size
Target sequence (P83916 whole entry, looked up): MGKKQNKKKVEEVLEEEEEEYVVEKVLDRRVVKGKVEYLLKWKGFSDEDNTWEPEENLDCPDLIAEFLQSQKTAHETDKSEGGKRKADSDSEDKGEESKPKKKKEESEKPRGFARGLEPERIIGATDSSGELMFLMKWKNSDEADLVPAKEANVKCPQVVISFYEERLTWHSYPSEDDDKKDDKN
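Compound inhibition of the preformed complex between 50 nM HP1-beta and 50 nM biotinylated H3K9me3 peptide was read by AlphaScreen. Buffer was PBS pH 7.4 with 0.01% Tween-20. Incubations ran 30 min at room temperature, with 10 ug/mL donor/acceptor beads.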
L3MBTL1 inh = inhibitors of human L3MBTL1; AID 485360; Potency, µM (series often up to 57.1 µM), for inactives: top-dose activity, negative = inhibition, usual class: inhibitors; AlphaScreen L3MBTL1–H3K9me1 peptide binding; Q9Y468; 230,000 compounds, 0.66% hits; further: on the % scale 0 is the no-effect control and ±100 the full control effect; nearly all actives have a fitted effect of over 60% in size
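First, the protein-peptide complex forms for 30 min at room temperature (L3MBTL1 50 nM, biotinylated H3K9me1 peptide 75 nM). Next, compounds are pin-transferred and incubated 30 min. Finally, AlphaScreen beads are added and read after 30 min.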
JMJD2A Tudor inh = blocks the human JMJD2A Tudor domain | Potency, µM (highest dose often 114 µM), without a hit: top-dose activity change, negative = inhibition, actives largely listed as inhibitors | AlphaScreen JMJD2A-Tudor / H3K4me3 peptide binding | 390,000 compounds, 4.4% hits | O75164; further: on the % scale 0 is the no-effect control and ±100 the full control effect; nearly all actives have a fitted effect of over 50% in size
G9a inh = inhibitors of human histone lysine methyltransferase G9a. G9a H3K9 monomethylation, AlphaScreen, 2 h. Potency, µM (series often up to 102 µM), for inactives: top-dose activity, negative = inhibition, usual class: inhibitors. 350,000 compounds, 8.8% hits. AID 504332; further: on the % scale 0 is the no-effect control and ±100 the full control effect; nearly all actives have a fitted effect of over 75% in size
Target sequence (Q96KQ7 913-1193 limits assumed): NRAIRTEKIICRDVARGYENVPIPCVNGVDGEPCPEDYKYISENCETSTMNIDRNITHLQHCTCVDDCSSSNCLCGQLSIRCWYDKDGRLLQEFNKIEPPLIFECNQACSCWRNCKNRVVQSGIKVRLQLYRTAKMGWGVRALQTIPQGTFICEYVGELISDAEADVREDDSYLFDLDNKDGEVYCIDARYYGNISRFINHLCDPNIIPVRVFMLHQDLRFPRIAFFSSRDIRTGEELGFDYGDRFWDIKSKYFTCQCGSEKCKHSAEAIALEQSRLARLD
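Compounds were preincubated with 20 nM G9a for 15 min, after which biotinylated H3K9 peptide (500 nM) and SAM (20 uM) started a 2 h room-temperature reaction. Monomethylated product was quantified by antibody-based AlphaScreen chemiluminescence.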
Numbers without * were called inactive; ? = inconclusive; / = no result shown; [ ] = dose if it differs, or a comment. In the library only some 10% were active in any assay of this set; here they are far more common. The call rests on the fitted dose curve; in most records, active means well fitted curve in the direction sought with a large enough effect; inconclusive means small, poorly fitted or top-dose-only effect, or another doubt; inactive means no such curve, though single readings can be large; an effect the other way counts as inactive or inconclusive. Potency means the concentration at half of the fitted maximal effect.

SMILES	GLS inhibitor	BAZ2B inh	HP1b chromo inh	L3MBTL1 inh	JMJD2A Tudor inh	G9a inh
Cc1ccc(-n2c(SCC(=O)Nc3ccc4c(c3)OCO4)nnc2-c2cccs2)cc1	-2.7%	11.1%	30.3%	0.4%	56.2µM*	?
CSc1ccccc1NC(=O)CN(C)C(=O)Cn1c(=O)oc2ccccc21	-13.3%	11.3%	-5.2%	1.8%	-7.9%	50.1µM*
CCCC1C2CN(C(C)C)CC=C2C(C#N)=C(N)C1(C#N)C#N (stereo not given)	?	-8.3%	4.4%	-1.5%	?	39.8µM*
O=C1CCc2cc(Cl)c(S(=O)(=O)Nc3ccc(Cl)c(Cl)c3)cc2N1	/	/	/	/	-14.2%	/
O=C(c1ccccc1)c1cccc(NC(=O)c2ccc(Br)o2)c1	-9.0%	-38.8%	5.0%	/	-19.4%	44.7µM*
S=c1nc(C2CC2)n(-c2ccccc2)[nH]1	-0.2%	-12.4%	22.7%	/	2.51µM*	?
O=C(CSc1nc2cc(C(=O)NC3CCCC3)ccc2c(=O)n1CC1CCCO1)c1cccc(Cl)c1 (stereo not given)	-7.4%	-10.3%	18.0%	/	-14.6%	?
COc1cc(C[C@@H](C)[C@@H](C)Cc2ccc(O)c(OC)c2)ccc1O	16.4%	/	15.3%	-14.4%	?	/
O=S(=O)(NC[C@@H]1CCC[C@H](CNS(=O)(=O)c2c(F)cccc2F)C1)c1ccc2c(c1)OCCO2	/	3.8%	/	-1.7%	-16.4%	6.5%[12.7 µM]
O=c1c([N+](=O)[O-])c(O)c2cccc3c2n1CCC3	-20.1%	?	35.1%	/	?	79.4µM*
O=C(c1ccccc1Oc1ccc([N+](=O)[O-])cc1)N1CCOCC1	3.4%	-15.2%	14.6%	/	-11.3%	20.4%
CCOCCCNC(=O)NC(CCC(C)C)c1c(-n2cccc2)sc2c1CCN(C)C2 (stereo not given)	-34.5%	?	4.0%	/	-30.0%	-49.6%[59 µM]
Cc1ccc(-n2nc(C(=O)N3CCN(c4cc(Cl)ccc4C)CC3)c(=O)n(C)c2=O)cc1	-10.7%	-1.1%	37.2%[57 µM]	/	?	-33.4%[59 µM]
CC(C)c1ccc(NC(=O)c2cccn2-c2nnc(N3CCCCC3)s2)cc1	-11.1%	?	-14.4%	/	-28.2%	-40.9%[59 µM]
CC1=NN(C(N)=S)C(=O)C1N=Nc1ccc(Br)cc1 (stereo not given)	0.0%	-11.4%	13.8%	14.4%	-27.2%	/
COc1ccccc1CN1CCN(C(=O)c2cccc3ccccc23)CC1	4.0%	/	?	/	20µM*	/
O=C(N/N=C/c1coc2ccccc2c1=O)c1cc(Br)c(O)c(Br)c1	-23.6%	-38.7%	22.6%	/	-32.6%	50.1µM*
S=c1[nH]nc(-c2ccc(Cl)cc2)n1-c1ccc(Cl)cc1	65.9%	?	13.1%	-2.3%	-29.3%	8.91µM*
COc1ccc(Cn2c(SCC(=O)NCc3ccc(Cl)cc3)nc3ccsc3c2=O)cc1	-6.0%	-11.5%	37.0%	/	1.7%	0.0%[59 µM]
CC(C)(C)c1ccc(S(=O)(=O)c2cnc(SCC(=O)Nc3ccc4c(c3)OCCO4)[nH]c2=O)cc1	4.7%	?	12.0%	/	-33.1%	-36.0%[59 µM]
CCOC(=O)c1[nH]c(C)c(/C(O)=C2\C(=O)C(=O)N(CCCN3CCOCC3)C2c2cccnc2)c1C (stereo not given)	0.1%	-7.6%	35.2%	2.7%	-14.6%	22.4µM*
Cc1oc2ncn(C)c(=O)c2c1C(=O)NCCCN1CCCCC1C (stereo not given)	3.0%	5.9%[57.1 µM]	20.3%	/	-16.2%	-20.2%[59 µM]
Cc1ccc(/C(O)=C2/C(=O)C(=O)N(CC(=O)O)C2c2ccc([N+](=O)[O-])cc2)cc1 (stereo not given)	?	?	57.4%	-4.1%	50.1µM*	?
Cc1ccccc1Nc1nc(CSc2nnnn2-c2ccccc2)cs1	5.0%	-6.2%	6.3%	/	-25.8%	39.8µM*
CCn1c(SCC(=O)N/N=C/C=C/c2ccccc2[N+](=O)[O-])nnc1-c1ccc(Cl)cc1	/	-9.6%	/	-9.3%	/	-8.5%[59 µM]
SMILES	GLS inhibitor	BAZ2B inh	HP1b chromo inh	L3MBTL1 inh	JMJD2A Tudor inh	G9a inh
CC(=O)N1CCN(c2ccc(NCc3ccc(-c4ccc(Br)cc4)o3)cc2)CC1	5.3%	/	-22.3%	-29.1%	25.1µM*	/
C#C[C@]1(O)CCC2C3CCC4=CC(=O)CCC4C3CC[C@@]21C (stereo not given in full)	-9.4%	/	/	/	/	-4.3%[2.33 µM]
COc1ccc(C(=O)NC2CCCCCCC2)cc1OC	-3.1%	/	61.9%	/	-6.5%	/
CCOC(=O)C1=C(N)OC2=C(C(=O)CC(C)(C)C2)C1c1ccco1 (stereo not given)	5.1%	-18.7%	9.9%	-7.3%	56.2µM*	22.4µM*
Cc1ccc(S(=O)(=O)Nc2c(O)c3ccccc3oc2=O)cc1	-11.1%	-3.3%	46.3%	/	-13.8%	28.2µM*
CCCCCCCCCCCCCCCC(=O)OCC(COP(=O)(O)OCC[N+](C)(C)C)OC(=O)CCCCCCCCCCCCCCC (stereo not given)	5.9%	/	/	/	/	-5.9%[12.7 µM]
Cc1ccc2c(CC(=O)Nc3c(C(=O)c4ccc(C)c(F)c4)oc4ccccc34)coc2c1	0.0%	-12.9%	20.5%	/	2.1%	-34.1%[59 µM]
CCOc1cc(CNC(=O)c2ccc3nc(C(C)C)oc3c2)cc(OCC)c1OCC	0.3%	3.6%	24.4%[57 µM]	/	2.9%	-1.9%[59 µM]
COc1cc2[nH]c(=S)nc(NCCC(C)C)c2cc1OC	-11.7%	?	-0.2%	-10.3%	25.1µM*	17.8µM*
N#Cc1nc(-c2ccccc2)oc1N1CCN(C(=O)c2ccco2)CC1	-1.1%	1.8%	-17.7%	/	-28.1%	39.8µM*
Cc1ccc(C)c(N2C(=O)N(Cc3ccccc3C)c3ccccc3S2(=O)=O)c1	2.0%	-13.2%	25.0%	/	-17.7%	-7.5%[59 µM]
CCN(CC)c1ccc(CN(C(=O)c2ccco2)C2CCS(=O)(=O)C2)cc1 (stereo not given)	39.0%	-36.0%	3.5%	-16.4%	-35.3%	44.7µM*
Cc1ccc(-c2cc(C(=O)OCC(=O)c3ccccc3)c3cccc(Cl)c3n2)cc1	4.8%	12.9%	37.6%	/	12.5%	-7.9%[59 µM]

Bioassay records: PubChem, National Center for Advancing Translational Sciences (NCATS)
